Measurements: PubChem BioAssay (Tox21)
Values without a mark were called inactive. Activity calls are given as the source filed them. Calls follow the shape of the full dose curve.

Test: G protein-coupled receptor (GPCR) small molecule agonists, calcium flux assay: HEK293 wild type cell line counter screen (AID 1920065)
Settings: HEK293 WT calcium flux, fluorescence, agonist mode; series mostly up to 57.6 µM; activation: at the top concentration
Excerpt: U.S. Tox21 Program National Center for Advancing Translational Sciences [NCATS] Division of Preclinical Innovation [DPI] U.S. Environmental Protection Agency [EPA] National Institutes of Environmental Health Sciences [NIEHS] National Toxicology Program [NTP] U.S. Food and Drug Administration [FDA] Assay overview: The increased intracellular calcium release that occurred upon G protein-coupled receptor (GPCR) activation led to the frequent use of calcium flux assays to detect GPCR activation. For the purpose of studying and screening compounds that may activate GPCR, receptor-overexpressing models were typically generated using Hek293 wild-type (WT) cells. In order to eliminate the compounds that may have induced calcium release for non-specific activation, a counter-assay utilizing calcium flux on Hek293 WT cells was performed. The data were formulated in order to serve as a control for any calcium flux detection utilizing Hek293 cells with either GPCR overexpression or gene modification. The procurement of Hek293 WT cells from ATCC. Fluorescence intensity can be utilized to determine the activation of the compound in a calcium flux assay. As a counter control, this cell line was utilized to screen the Tox21 10K compound library.
Assay Protocol Summary: Hek293 cells were dispensed at 1500cells/4uL/well in 1536-well black wall/clear bottom plates using a multidrop dispenser. After the assay plates were incubated at a 37 C/5% CO2 incubator for 18 hours, 4 uL of Calcium Dye Solution was added to each well. The plates were incubated at 37 C for 1 hour. For agonist mode, 23 nL of compounds dissolved in DMSO, positive control (ATP) or DMSO only was transferred to the assay plate by a pin tool station. The fluorescence intensity in the plates was measured using FDSS 7000EX kinetic plate reader with a filter set of Ex/Em=480/540 for 3 min at 1 sec intervals. Each test compound was measured at 15 concentrations and in triplicates.
% is scaled to controls: 0 for no effect and ±100 for the full control effect.

| Structure (SMILES) | activation | Potency |
| --- | --- | --- |
| Nc1ccc(N)c(Cl)c1 | -0.411% |  |
| Oc1ccc(C(c2ccc(O)cc2)C(Cl)(Cl)Cl)cc1 |  | inactive |
| CCCCCCC1(C)CCC(=O)O1 (stereo not given) | -0.79% |  |
| COc1ccc(C)cc1 | 0.791% |  |
| [Cl][In]([Cl])[Cl] |  | inactive |
| CC(C)(C)OC(=O)c1cccc(N)c1 | 0.23% |  |
| CC1CCc2nccnc21 (stereo not given) | 1.94% |  |
| CC[C@H]1CN2CCc3cc(OC)c(OC)cc3[C@@H]2C[C@@H]1C[C@H]1NCCc2cc(OC)c(OC)cc21 |  | inactive |
| COc1cc(C(=S)N2CCOCC2)ccc1O | 2.98% [at 26.5 µM] |  |
| C=CC(=O)OCCOC1C2CCC1C1CC=CC12 (stereo not given) | 0.0334% [at 11.8 µM] |  |
| CCCCCC(CC)OC(=O)CCCOc1ccc(Cl)cc1Cl (stereo not given) | 0.877% |  |
| O=C(O)[C@H](O)[C@@H](O)[C@H](O[C@@H]1O[C@H](CO)[C@H](O)[C@H](O)[C@H]1O)[C@H](O)CO | 0.21% [at 26.5 µM] |  |
| CCNc1nc(N)nc(Cl)n1 | -0.111% |  |
| CC(C)NCC(O)COc1cccc2ccccc12 (stereo not given) |  | inactive |
| CCCCC(CC)COP(=O)(OCC(CC)CCCC)OCC(CC)CCCC (stereo not given) |  | inactive |
| OCCCCl | 0.362% |  |
| Oc1ccc(Sc2ccc(O)cc2)cc1 | 0.142% |  |
| CN1N=C(C(N)=O)CCC1=O | 0.337% [at 26.5 µM] |  |
| O=C(O)C[C@H](NC(=O)OCc1ccccc1)C(=O)O | -0.585% |  |
| COc1cccc(Br)c1 | 0.823% |  |

| Structure (SMILES) | activation | Potency |
| --- | --- | --- |
| O=C(c1ccccc1O)c1ccccc1O | -5.14% |  |
| CCCCC(CC)COC(C)=O (stereo not given) |  | inactive |
| N[C@@H](Cc1c[nH]c2ccc(O)cc12)C(=O)O |  | inactive |
| C=C(C)C(=O)OCCC[Si](Cl)(Cl)Cl | 0.16% |  |
| CCC(=O)c1ccc(O)cc1 | -1.49% [at 26.5 µM] |  |
| C[C@]12CC[C@@H]3c4ccc(O)cc4CC[C@H]3[C@@H]1CCC2=O |  | inactive |
| CCC(C(=O)OCCOCCN(CC)CC)c1ccccc1 (stereo not given) | 0.491% [at 26.5 µM] |  |
| O=C(O)[C@@H]1[C@H]2C[C@H]3c4[nH]c5ccccc5c4CCN3C[C@@H]2CC[C@@H]1O | 4.68% [at 26.5 µM] |  |
| C=Cc1ccccn1 | -0.439% |  |
| COC(=O)Cc1cccc2ccccc12 | -1.99% |  |
| Cn1ccnc1 | -0.0073% |  |
| CCc1cnc(C(=O)O)c(C(=O)O)c1 | -0.117% |  |
| CC1(C)C(O)C(C)(C)C1O (stereo not given) | 0.538% |  |
| CNC(=O)[C@H]1O[C@@H](n2cnc3c(NCc4cc(Cl)ccc4OCc4cc(C)no4)ncnc32)[C@H](O)[C@@H]1N | -0.0469% |  |
| CC[C@]12CCCN3CCc4c(n(c5ccccc45)[C@@](O)(C(=O)OC)C1)[C@@H]32 |  | inactive |
| CC(=O)OCCCc1ccccc1 | -0.0404% |  |
| CCCCOCCOCCOCCO |  | inactive |
| Nc1nnnn1-c1ccccc1 | -1.04% [at 26.5 µM] |  |
| Nc1cc(C(Cl)=C(Cl)Cl)c(S(N)(=O)=O)cc1S(N)(=O)=O | 0.0725% [at 26.5 µM] |  |
| Cc1cc(C)cc(OCC2CNC(=O)O2)c1 (stereo not given) | -0.0485% [at 26.5 µM] |  |
